The text below walks through data of PubChem BioAssay (Tox21).

Experiment [1] can be described thus: qHTS assay for small molecule agonists of the p53 signaling pathway - cell viability (AID 651633; calls by dose curve; further: nearly all actives have a fitted effect of over 30% in size; further: potency means the concentration at half of the fitted maximal effect). In a few lines: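 p53RE-bla cells were treated with compound for 16 hours at 37 C. Cytotoxicity was then measured as CellTiter-Glo luminescence after 30 min at room temperature.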
A short description of experiment [2]: qHTS assay for small molecules that induce genotoxicity in human embryonic kidney cells expressing luciferase-tagged ATAD5 - cell viability (AID 651634; calls by dose curve; further: nearly all actives have a fitted effect of over 25% in size; further: potency means the concentration at half of the fitted maximal effect). In a few lines:
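Cytotoxicity counterscreen in HEK293T cells bearing an ATAD5-luciferase reporter: live-cell protease activity measured by CellTiter-Fluor fluorescence after 15.5 hr compound exposure.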

Experiment [3] is described as follows: qHTS assay for small molecule disruptors of the mitochondrial membrane potential - cell viability (AID 720634; calls by dose curve; further: nearly all actives have a fitted effect of over 20% in size; further: potency means the concentration at half of the fitted maximal effect). In a few lines:
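After overnight attachment at 37 C, HepG2 cells received compound or DMSO vehicle for 1 hr. Viability is then taken from ATP-driven luminescence following a 30 min room-temperature CellTiter-Glo step.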

Experiment [4] in a line: qHTS assay for small molecule disruptors of the mitochondrial membrane potential (AID 720635). Further: potency means the concentration at half of the fitted maximal effect. In short, it runs like this: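 HepG2 cells exposed to compound 1 hr at 37C, then Mito-MPS dye 30 min. Ratio read of aggregate (540/590 nm) versus monomer (490/535 nm) fluorescence.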
Experiment [5] is described as follows: qHTS assay to test for compound auto fluorescence at 590 nm (red) in HepG2 cells (AID 720674). In short, it runs like this:
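Seeding: 2,000 HepG2 cells/well, MEM/10% FBS, overnight 37 C. Dosing: compound vs DMSO. Incubation: 1 hr, 37 C, 5% CO2. Read: fluorescence 540 ex/590 em, Rose Bengal sodium as red reference.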

Experiment [6] in a line: qHTS assay to test for compound auto fluorescence at 535 nm (green) in HepG2 cells (AID 720675).
Experiment [7] in a line: qHTS assay to test for compound auto fluorescence at 460 nm (blue) in HEK293 cells (AID 720678). In short, it runs like this: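 Measured: blue fluorescence (Ex 405/Em 460 nm) of compound-treated HEK293 cells, incubated overnight at 37C with 5% CO2 and scaled to triamterene equivalents.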
Experiment [8] is described as follows: qHTS assay for small molecules that induce genotoxicity in human embryonic kidney cells expressing luciferase-tagged ATAD5 (AID 651632). Further: nearly all actives have a fitted effect of over 15% in size. Further: potency means the concentration at half of the fitted maximal effect. In a few lines:
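Increased luciferase signal from ATAD5-tagged reporter cells indicates DNA-damage-driven ATAD5 induction. HEK293T cells are treated for 16 hr at 37C before detection with Amplite.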

A short description of experiment [9]: qHTS assay to test for compound auto fluorescence at 590 nm (red) in HEK293 cells (AID 720679). In short, it runs like this: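 Using HEK293 cells at 2,000 per well, the screen added 23 nL of each compound after cell attachment and incubated overnight (37C, 5% CO2). The plate reader then captured red-label fluorescence, Ex/Em 540/590nm.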

Values joined by “and” are separate entries in the source; they are usually repeats but may differ in a detail not shown here. Equal values may be shown once. Unmarked numbers belong to inactive results. Inconclusive results are not listed. Active and inactive are the calls of the source. Unless noted, the call rests on the fitted dose curve; in most records, active means well fitted curve in the direction sought with a large enough effect in the repeat runs; inconclusive means weak or mixed curves; inactive means no such curve, though single readings can be large; an effect the other way counts as inactive or inconclusive.
On the % scale 0 is the no-effect control and ±100 the full control effect.

As for `Cc1cc2c(C(C)C)c(O)c(O)c(C=O)c2c(O)c1-c1c(C)cc2c(C(C)C)c(O)c(O)c(C=O)c2c1O`, the Potency is 8.41 µM (active) in experiment [1], 13.3 µM (active) in [2] and 11.9 µM (active) in experiment [4]. For the same molecule, the Potency entry in [3], in experiment [5], in experiment [6] and in [7] was “inactive” each time.

Regarding `Clc1ccccc1CN1CCc2sccc2C1`, the Potency entry in [8], in experiment [3], in [5], in [6], in experiment [7] and in experiment [9] was “inactive” throughout. The Potency in [4] was 26.6 µM (active).

Consider `CCN(CC)c1ccc(N)cc1`, for which the Potency result in experiment [8], in experiment [1], in experiment [6], in experiment [7] and in experiment [9] was “inactive” throughout. In addition, the Potency in [4] is 49.9 µM (active).

Turning to `CCCCCCOc1cc(C)c(O)c(C)c1C`, the Potency result in experiment [8], in experiment [5], in experiment [6] and in experiment [7] was “inactive” throughout. For the same molecule, the Potency in experiment [3] was 27.6 µM (active); in experiment [4] it was 5.51 µM (active).

`CCCCCCCCCCCCN(CCO)CCO`: the Potency result in experiment [8], in [6], in experiment [7] and in experiment [9] was “inactive” in each case. Moreover, the Potency in experiment [1] was 54.3 µM (active).

`O=C1NCN(c2ccccc2)C12CCN(CCCC(c1ccc(F)cc1)c1ccc(F)cc1)CC2`: the Potency in experiment [1] is 26.6 µM (active); in [2], 26.6 µM (active); in experiment [3], 21.1 µM (active); in [4], 19.7 µM (active). In addition, the Potency entry in experiment [5], in experiment [6] and in [7] was “inactive” each time.

As to `Nc1ncnc2c1ncn2[C@@H]1O[C@H](COP(=O)(O)O)[C@@H](O)[C@H]1O`, the Potency result in [8], in [1], in [3], in experiment [6], in experiment [7] and in [9] was “inactive” in each case.

Regarding `CC(C)(C)C1=CC(=O)C=C(C(C)(C)C)C1=O`, the Potency entry in experiment [8], in experiment [5], in [6], in experiment [7] and in [9] was “inactive” each time. Besides, the Potency in experiment [3] was 61.1 µM (active); in experiment [4], 7.7 µM (active).

As to `CC(C)OC(=O)c1cc(C(=O)OC(C)C)cc([N+](=O)[O-])c1`, the Potency result in experiment [8], in experiment [1], in [5], in experiment [6], in experiment [7] and in experiment [9] was “inactive” in each case.

With `CSc1ccc2c(c1)N(CCC1CCCCN1C)c1ccccc1S2` (configuration not stated), the Potency result in [8], in [5], in experiment [6], in experiment [7] and in experiment [9] was “inactive” throughout.

With `Clc1ccc(C(Cn2ccnc2)OCc2ccsc2Cl)c(Cl)c1` (configuration not stated), the Potency result in [8], in [3], in experiment [5], in experiment [6], in [7] and in experiment [9] was “inactive” in each case.

Regarding `C=CC(=O)OCCOCC(CC)(COCCOC(=O)C=C)COCCOC(=O)C=C`, the Potency was 28.4 µM (active) in [8] and 80.2 µM (active) in [2]. The Potency entry in experiment [3], in [4], in experiment [5], in experiment [6], in experiment [7] and in [9] was “inactive” throughout.

As to `C[C@@]12C(=O)OC(=O)[C@]1(C)C1CCC2O1`, the figures for the Potency in [8], in [2] and in experiment [4] were 0.902 µM (active), 3.59 µM (active) and 0.101 µM (active), respectively. The Potency result in experiment [3] is “inactive”. The fluorescence, relative to Rose Bengal in [5] is 0.463% [at 18.6 µM]. Also, in [6], the fluorescence, % of fluorescein control was -0.0054% [at 18.6 µM]. The fluorescence, % of triamterene in [7] is -0.421% [at 18.6 µM]. The fluorescence, % of fluorescent control in experiment [9] was -0.0987% [at 18.6 µM].

In the case of `NCCCC(O)(P(=O)(O)O)P(=O)(O)O`, the Potency result in experiment [1], in [2], in [3], in experiment [4], in [5] and in experiment [6] was “inactive” each time. Moreover, in [7], the Potency entry was “inactive”.

With `C=C(c1ccc(C(=O)O)cc1)c1cc2c(cc1C)C(C)(C)CCC2(C)C`, the Potency result in experiment [8], in experiment [3], in [5], in experiment [6], in experiment [7] and in experiment [9] was “inactive” each time. Also, the Potency in experiment [4] was 9.44 µM (active) and 21.7 µM (active).

On to `C[C@]12CC[C@H]3C(=CCc4cc(O)ccc43)[C@@H]1CCC2=O`, for which the Potency result in experiment [8], in experiment [1], in [5], in experiment [6], in [7] and in experiment [9] was “inactive” each time. For the same molecule, the Potency in [4] was 19.3 µM (active).

`COc1cccc(CCc2ccccc2OCC(CN(C)C)OC(=O)CCC(=O)O)c1` (configuration not stated): the Potency entry in experiment [8], in experiment [2], in experiment [3], in [6], in experiment [7] and in experiment [9] was “inactive” throughout.

In the case of `O=C1Nc2ccc(Cl)cc2[C@@](C#CC2CC2)(C(F)(F)F)O1`, the Potency result in [8], in experiment [5], in experiment [6], in experiment [7] and in [9] was “inactive” throughout. Besides, the figures for the Potency in experiment [3] and in experiment [4] were 29.8 µM (active) and 4.73 µM (active), respectively.

In the case of `CC=O`, the Potency entry in experiment [8], in experiment [5], in experiment [6], in experiment [7] and in [9] was “inactive” throughout.

For `CC(=O)Nc1ccc(O)cc1`, the Potency entry in experiment [8], in [2], in [3], in experiment [4], in experiment [5] and in experiment [6] was “inactive” each time. The Potency result in [7] and in [9] was “inactive” each time.

In the case of `c1cc(OCC2CO2)cc(OCC2CO2)c1` (configuration not stated), the Potency entry in [8], in experiment [3], in experiment [5], in [6], in experiment [7] and in experiment [9] was “inactive” each time.

For `CCCCCCCCCCCCCC[n+]1ccccc1`, the Potency result in experiment [8], in [3], in experiment [5], in [6] and in [7] was “inactive” in each case. The Potency in experiment [4] is 21.7 µM (active).

As to `CCCCCCCC/C=C/CCCOC(C)=O`, the Potency result in experiment [8], in experiment [1], in experiment [3], in experiment [6], in [7] and in experiment [9] was “inactive” in each case.

Consider `CSc1c(Cl)c(Cl)c(Cl)c(Cl)c1Cl`, for which the Potency entry in [8], in experiment [3], in experiment [5], in experiment [6], in experiment [7] and in experiment [9] was “inactive” each time.

Turning to `CCN1CCN(c2cc(-c3ccc(F)cc3)c3c(n2)CCCCCC3)CC1`, the Potency entry in experiment [8], in experiment [3], in [4], in experiment [5], in experiment [6] and in experiment [7] was “inactive” each time.

In the case of `C=CC(=O)OCCC#N`, the Potency entry in experiment [8], in experiment [2], in [3], in experiment [6] and in [7] was “inactive” each time.

For the molecule `CC(=O)OC(OC(C)=O)c1ccc([N+](=O)[O-])o1`, the Potency in experiment [2] was 62.2 µM (active); in [4], 31.2 µM (active). Further, the Potency entry in experiment [5], in experiment [6], in [7] and in [9] was “inactive” in each case.

As to `Nc1cc(Cl)c([N+](=O)[O-])cc1O`, the Potency entry in experiment [1], in [3], in experiment [5], in [6], in [7] and in experiment [9] was “inactive” in each case. The Potency in experiment [2] is 68 µM (active); in [4], 19.2 µM (active).

For the molecule `Cc1c(-c2ccc(O)cc2)n(Cc2ccc(OCCN3CCCCCC3)cc2)c2ccc(O)cc12`, the Potency entry in experiment [3], in experiment [5], in experiment [6] and in experiment [7] was “inactive” each time. In addition, the Potency in experiment [4] is 10.6 µM (active).

Take `CN(Cc1cc(Br)cc(Br)c1N)C1CCCCC1`: the Potency is 29.8 µM (active) in experiment [1] and 26.6 µM (active) in [4]. Also, the Potency result in experiment [2], in experiment [5], in experiment [6], in experiment [7] and in [9] was “inactive” in each case.
